From PubChem BioAssay AID372 (MTDP, 2006)
“And” between values parts separate entries of the source, which are not always exact repeats. Identical values can stand only once. About 770 (0.77%) of roughly 100,000 compounds were called active. The sample as a whole holds a higher share of actives than the screen did. Unmarked numbers belong to inactive results. No stated cut-off is given here; in the data, active means inhibition above about 50%; inactive means the rest.

Each compound was assayed against Gag-Pol polyprotein (Human immunodeficiency virus type 1 group M subtype B (isolate HXB2)) (UniProt P04585) (assay: RNase H inhibition, HIV 1 Gag Pol polyprotein, FRET biochemical assay, screening (AID 372)). Conditions: HIV-1 RT RNase H, FRET RNA/DNA substrate fluorescence; at 10 µM; hits give high values.

Row | SMILES | inhibition
1 | COc1ccc2nc(N/C(N)=N/S(=O)(=O)c3ccc(C)cc3)nc(C)c2c1 | 5%
2 | O=C1c2ccc3c4c(ccc(c24)C(=O)N1/N=C/c1ccco1)CC3 | 3%
3 | O=[N+]([O-])c1ccc(/C=C/C=N/Nc2nc(N3CCOCC3)nc(N3CCOCC3)n2)cc1 | 2%
4 | CC1=C(C(=O)OC2CCCCCC2)C(c2ccccc2)NC(=O)N1 (configuration not stated) | 14%
5 | Cc1cc(C)c2nc3s/c(=C\c4ccc(Cl)cc4Cl)c(=O)n3c2c1 | 0%
6 | C/C(=C\c1cccc2ccccc12)[N+](=O)[O-] | 53% (active)
7 | CCOc1cc(/C=C2\SC(=S)NC2=O)ccc1OCCOc1ccccc1Cl | 43%
8 | C=CCc1cccc2cc(C(=O)N3CCCCC3)c(=O)oc12 | 1%
9 | CCOC(=O)c1sc(NC(=O)Cn2nc([N+](=O)[O-])c([N+](=O)[O-])c2C)c(C(=O)OCC)c1C | 6%
10 | Cc1ccc(-n2c(/C=C/c3c(C)n(C)c4ccccc34)nc3ccccc3c2=O)cc1 | 0%
11 | O=C1N=c2ccc(Br)cc2=C1c1sc(=S)n(-c2ccc(Cl)cc2)c1O | 51% (active)
12 | Cc1ccc2nc(-c3cc(NC(=S)NC(=O)c4cccc(F)c4)ccc3Cl)oc2c1 | 51% (active)
13 | COc1cccc(COc2cc3oc(=O)c4c(c3cc2Cl)CCCC4)c1 | 12%
14 | CC(/C=C(\NC(=O)c1ccccc1)C(=O)N/N=C/c1cccc([N+](=O)[O-])c1)=C\c1ccccc1 | 6%
15 | O=C(Nc1ccccc1-c1ccccc1)c1ccc2c(c1)C(=O)N(c1ccccc1-c1ccccc1)C2=O | 17%
16 | Cc1ccc(S(=O)(=O)/N=C2/C=C(Cl)C(=O)c3ccccc32)cc1 | 20%
17 | Cc1cccc(N2C(=O)NC(=O)/C(=C\c3cccn3-c3ccc(Br)cc3)C2=O)c1 | 27%
18 | CC(=O)Nc1nc(-c2ccccc2)nc(C)c1C(C)=O | 6%
19 | O=c1oc2ccc3ccccc3c2cc1-c1nnc(NCc2ccc(F)cc2)s1 | 60% (active)
20 | COc1ccc(CCNC(=O)c2ccc(C#Cc3ccccc3)cc2)cc1OC | 8%
21 | Nc1cccc(-c2cc(C(=O)O)c3ccccc3n2)c1 | 0%
22 | CCN1C(=O)/C(=C\c2cc(OC)ccc2O)SC1=S | 24%
23 | COc1ccccc1CC(=O)Nc1ccc(F)cc1F | 55% (active)
24 | COC(=O)C(=Cc1cc(Br)c(OCc2ccc([N+](=O)[O-])cc2)c(OC)c1)C(=O)OC | 12%
25 | O=C(NC(=S)Nc1cc(-c2nc3ccccc3s2)ccc1Cl)c1ccccc1 | 37%

Row | SMILES | inhibition
26 | CCN(CC)c1ccc(Nc2nc(-c3sc(N)nc3C)cs2)cc1 | 28%
27 | O=C1C=CC(=NS(=O)(=O)c2cccc([N+](=O)[O-])c2)C=C1 | 45%
28 | CCc1c(C)c2ccc(OCc3ccccc3)c(C)c2oc1=O | 16%
29 | O=C(NC(=S)Nc1ccc(O)c(-c2nc3ccccc3o2)c1)c1ccc([N+](=O)[O-])cc1 | 9%
30 | NC1=NC(=O)/C(=C/c2ccc(OC(=O)c3cccc4ccccc34)cc2)S1 | 20%
31 | O=C(Nc1ccc2oc(-c3c(F)c(F)c(F)c(F)c3F)nc2c1)c1ccc(F)cc1 | 13%
32 | CC1(C)CC(=O)C(C=NC2CCCCCCC2)=C(O)C1 | 3%
33 | C=CCOCCN(CCOCC=C)C1=NS(=O)(=O)c2cc([N+](=O)[O-])ccc21 | 8%
34 | O/N=C1\CCCc2c1nc(-c1ccc(F)cc1)n2O | 0%
35 | Cc1ccccc1CNS(=O)(=O)c1cccs1 | 0%
36 | O=C1S/C(=C/c2cccc(O)c2)C(=O)N1c1ccccc1 | 24%
37 | Cc1cccc(/C=C2\C(=O)NC(=O)N(c3cccc(Br)c3)C2=O)c1 | 10%
38 | CC12C=CC(O1)C1C(=O)N(c3ccc([N+](=O)[O-])cc3)C(=O)C12 (configuration not stated) | 11%
39 | CN1CCN(S(=O)(=O)c2ccc([N+](=O)[O-])cc2)CC1 | 0%
40 | O=c1oc2cc(OCc3c(F)cccc3Cl)ccc2cc1-c1ccccn1 | 8%
41 | COC(=O)c1ccc(-c2ccc(/C=C3/SC(=S)N(c4ccccc4)C3=O)o2)cc1 | 4%
42 | COc1ccc(-n2cccc2/C=C2/SC(=O)N(C)C2=O)cc1 | 53% (active)
43 | COc1ccc(C(=O)NC(=S)Nc2ccc3oc(-c4ccccc4Cl)nc3c2)cc1OC | 14%
44 | COc1ccc(-c2nnc(SCC(=O)c3cccc([N+](=O)[O-])c3)n2-c2ccc(C)cc2)cc1OC | 19%
45 | COc1cc(/C=C2\SC(N)=NC2=O)cc(Br)c1OCc1cccc2ccccc12 | 30%
46 | CCCCNc1ccc2c3c(cc(=O)n2C)-c2ccccc2C(=O)c13 | 8%
47 | COC(=O)CCc1cc(C(C)(C)C)c(O)c(C(C)(C)C)c1 | 0%
48 | Cc1cc(=O)oc2c(C)c3occ(-c4ccccc4)c3cc12 | 31%
49 | CC(C)c1ccc(/C=C2/C(=O)NN(c3ccccc3)C2=O)cc1 | 4%
50 | O=C1CC(SC(=NCc2ccc3c(c2)OCO3)Nc2ccccc2)C(=O)N1 (configuration not stated) | 0%

Row | SMILES | inhibition
51 | COc1ccc(N2C(=O)C(=O)/C(=C(\O)c3ccc([N+](=O)[O-])cc3)C2c2ccc(Br)cc2)cc1 (configuration not stated) | 4%
52 | Cc1cccc(C)c1NC(=O)c1ccc(-c2ccc(Cl)cc2Cl)o1 | 28%
53 | COc1ccc([N+](=O)[O-])cc1-c1ccc(/C=C(\C#N)c2nc3ccc(C)cc3[nH]2)o1 | 34%
54 | O=C(Nc1cccc2ccccc12)ON=C1c2ccccc2-c2ccccc21 | 56% (active)
55 | O=C(COc1ccccc1[N+](=O)[O-])Nc1ccc2oc(-c3cc(Br)ccc3Cl)nc2c1 | 49%
56 | COc1cc(C=O)ccc1OCCCCOc1c(C)cc(C)cc1Br | 31%
57 | Cc1cc(NS(=O)(=O)c2ccc(NC(=S)NC(=O)c3ccc(Br)cc3)cc2)no1 | 1%
58 | Cc1ccccc1N1C(=O)/C(=C/c2cccn2-c2ccc(Br)cc2)C(=O)NC1=S | 20%
59 | O=C(NC(=S)Nc1ccc(-c2nc3ncccc3o2)cc1)c1cccc(F)c1 | 32%
60 | O=C(O)c1cccc(C(=O)O)c1N(c1ccccc1)c1ccccc1 | 40%
61 | COc1ccc(C)cc1NC(=O)COc1cccc2ccccc12 | 21%
62 | CCN1CCn2c3c(c4cc(Br)ccc42)CCCC31 (configuration not stated) | 7% and 3%
63 | Cc1ccc([N+](=O)[O-])cc1-c1ccc(/C=C2/C(=O)NC(=O)N(C)C2=O)o1 | 27%
64 | CC(C)(C)c1cc(/C=N/NC(=O)c2ccccc2O)cc(C(C)(C)C)c1O | 25%
65 | CC(C)(C)C1=CC(Cl)=C(C(C)(C)C)C(=O)C1=O | 5%
66 | Cc1cccc(/C=N/NC(=O)c2ccccc2)c1 | 0%
67 | COC(=O)CCCCCN1C(=O)c2ccccc2C1=O | 6%
68 | O=C(/C=C/c1ccco1)/C=C/c1ccc(-c2ccc(Cl)c(Cl)c2)o1 | 52% (active)
69 | O=C(Nc1nnc(C(c2ccccc2)c2ccccc2)s1)Nc1ccc(Cl)cc1Cl | 52% (active)
70 | CCOC(=O)C1=C(C)N=c2s/c(=C\c3ccccc3O)c(=O)n2C1c1ccc(Cl)cc1 (configuration not stated) | 21%
71 | CCOC(=O)C(CC)P(=O)(c1ccccc1)c1ccccc1 (configuration not stated) | 0%
72 | Cc1cc(NC(=O)c2ccc(C(C)(C)C)cc2)ccc1NC(=O)c1ccccc1 | 7%
73 | O=C(Oc1ccc([N+](=O)[O-])cc1)c1ccc(Cl)c(S(=O)(=O)N2CCOCC2)c1 | 0%
74 | Clc1ccc(Oc2cccc(CN3CCN(c4ccccc4)CC3)c2)cc1 | 17%
75 | COc1ccc(NC(=O)c2c(NC(=O)c3ccco3)sc(-c3ccccc3)c2C)cc1 | 12%

Row | SMILES | inhibition
76 | O=[N+]([O-])c1ccccc1C=Nc1cccc2ccccc12 | 6%
77 | C/C=C/c1ccc(OCCOCCOc2cccc(C)c2C)c(OC)c1 | 15%
78 | Cc1nn(C)c(C)c1Sc1ccc(Br)cc1 | 37%
79 | CCOc1ccc(C(=O)NC(=S)Nc2cc(-c3nc4cc(C)ccc4o3)ccc2Cl)cc1 | 60% (active)
80 | Cc1ccc(/C=N/NC(=O)Cc2ccc(Cl)cc2)o1 | 7%
81 | CC(=O)Nc1nc2c(s1)C(=O)NCCC2 | 5%
82 | COc1ccc(CCN(C)C2CC(=O)N(c3ccc(F)cc3)C2=O)cc1OC (configuration not stated) | 0%
83 | COc1cc2ccccc2cc1C(=O)Nc1cccc2ccccc12 | 10%
84 | CC1CCN(C(=O)CN2C(=O)c3cccc4cccc(c34)C2=O)CC1 | 7%
85 | COc1cccc(C(=O)N2c3ccc(C)cc3-c3c(ssc3=S)C2(C)C)c1 | 13%
86 | COc1cccc(C(=O)NC(=S)Nc2ccc(-c3nc4cc(C)ccc4o3)c(O)c2)c1 | 53% (active)
87 | O=C(O)CCCN1C(=O)/C(=C/c2cccc(Br)c2)SC1=S | 10%
88 | Cc1cc(C)c(NC(=O)C(C)Sc2nnc(-c3cccc(F)c3)n2-c2ccccc2)c(C)c1 (configuration not stated) | 54% (active)
89 | O=C(N/N=C/c1ccc(/C=N/NC(=O)c2cccc(I)c2)cc1)c1cccc(I)c1 | 53% (active)
90 | CC(C)=NNC(=O)C(=O)Nc1cccc(Cl)c1 | 10%
91 | O=C(CN(c1ccc([N+](=O)[O-])cc1)S(=O)(=O)c1ccccc1)NC1CC2CCC1C2 (configuration not stated) | 13%
92 | CS(=O)(=O)N(Cc1ccc(C(=O)Nc2ccccc2C(=O)O)cc1)c1ccccc1 | 4%
93 | COc1cc(NC(=O)c2cccc(Cl)c2)ccc1NC(=O)c1cc2ccccc2o1 | 34%
94 | CC(c1ccccc1)C1CC(=O)N(c2ccc(F)cc2)C1=O (configuration not stated) | 0%
95 | O=C(Cn1cc(/C=C2/C(=O)NC(=O)N(c3cccc(F)c3)C2=O)c2ccccc21)Nc1ccccc1 | 46%
96 | CCCCCN1C(=O)/C(=C2\SC(=S)N(c3ccc(Br)cc3)C2=O)c2ccccc21 | 16%
97 | O=C(N/N=C/c1ccc2ccccc2c1)c1ccccc1O | 14%
